Reference: ChEMBL document CHEMBL3988442, “University of Dundee, Small-Polar-MMV Screening Library” (2021)
Screen size: about 48,000 compounds; about 13,000 (27%) showed an effect of 50% or more. This is one part of the list.

What follows are compounds tested on Wolbachia pipientis (assay: Anti-Wolbachia Cell-Based Screen). Conditions: 5 µM.
Assay type: functional
Design: scale not given: in the data most compounds retested in dose-response had high values
With `Cc1ccnc(CC(C)N(C)c2cc(C3CCNCC3)nc(C)n2)c1` (centres undefined) the “Percent Effect” value was 6.994%.
For `N[C@H]1CN(S(=O)(=O)c2cccnc2)C[C@@H]1C1CC1`, the “Percent Effect” value was -0.9551%.
In the case of `COC(=O)CCCC(=O)N1CCCCC1c1ccc(F)cc1` (centres undefined), the “Percent Effect” value is reported as -3.374%.
`O=C(NS(=O)(=O)c1ccccc1)c1ccccc1F` was tested, and the “Percent Effect” value was -14.83%.
`CC(C)(CO)NC(=O)C1CCC(=O)N(Cc2ccc(Cl)cc2)C1` (centres undefined) was tested, and the “Percent Effect” value was -2.281%.
With `CCn1nccc1CNC(=O)C1CCCC1` the “Percent Effect” value was 10.33%.
For `CNC(=O)CN([C@H]1C[C@H]2CCOC[C@H]2C1)S(=O)(=O)c1ccccc1`, the “Percent Effect” value was 119.6%.
For `O=C(C1CN(c2ncc(F)cn2)CC12CCOCC2)N1CC=CC1.O=C(O)C(F)(F)F` (centres undefined), the “Percent Effect” value was -11.35%.
`Cc1nccn1C1CCCN(C(=O)Cn2ccc(=O)n(C)c2=O)C1` (centres undefined) was tested, and the “Percent Effect” value was -5.053%.
`CC(=O)N1CCc2[nH]cnc2C12CCN(C(=O)CCn1cccn1)CC2` was tested, and the “Percent Effect” value was -18.33%.
For `O=C(c1ccc2c(c1)COC2)N1CCCC(n2cncn2)C1` (centres undefined), the “Percent Effect” value was 130%.
`CNc1ncc(C(=O)N2CCC(c3ccccc3C(=O)O)C2)cn1` (centres undefined) was tested, and the “Percent Effect” value was 4.233%.
`Cc1ccnc(N2CCC(NCCOc3ccccc3)CC2)n1` was tested, and the “Percent Effect” value was -3.135%.
With `CN(C(=O)CCC(F)(F)F)c1cccc2ncccc12` the “Percent Effect” value was 2.571%.
With `CCN(C(=O)CNC1CCc2ncnn2C1)C1=CCCCC1` (centres undefined) the “Percent Effect” value was -6.833%.
`O=C(CC1CCCC1)N1C[C@H](Oc2cccnc2)[C@H]2OCCC[C@H]21.O=C(O)C(F)(F)F` was tested, and the “Percent Effect” value was 105.6%.
With `OCC1COCCN(Cc2cc(C3CCCCC3)no2)C1` (centres undefined) the “Percent Effect” value was -1.346%.
`OCCCN1CCOC(c2ccc(F)cc2)C1` (centres undefined) was tested, and the “Percent Effect” value was 108.3%.
For `COc1ccc(C2CCCN2Cc2ccc(S(=O)(=O)N(C)C)o2)cc1` (centres undefined), the “Percent Effect” value was 151.6%.
`CC(C#N)(NC(=O)COc1ccccc1Br)C1CC1` (centres undefined) was tested, and the “Percent Effect” value was 18.27%.
In the case of `CC(Nc1ncnc2c1CCNC2)c1ccc2c(c1)CCCC2` (centres undefined), the “Percent Effect” value is reported as -81.25%.
For `CCCNC(=O)CCNC(=O)N1CCc2c(F)ccc(F)c2C1`, the “Percent Effect” value was -1.074%.
With `Cn1cc(C(=O)N[C@@H]2CN(Cc3ccoc3)[C@@H]3CCCO[C@@H]32)cn1` the “Percent Effect” value was 112.9%.
`CN(Cc1ccc(Cl)s1)C(=O)NCCN1CCCCCC1=O` was tested, and the “Percent Effect” value was -12.97%.
In the case of `Cc1ccc(C)c(CC(=O)Nc2cccc(C(=O)N(C)C)n2)c1`, the “Percent Effect” value is reported as -5.2%.
For `CN(C)C(=O)C1CCCN1c1ncnc2ccsc12` (centres undefined), the “Percent Effect” value was 11.36%.
With `Cc1cc(C(=O)N2CCCC(N3CCCCCC3)C2)nn1C(C)(C)C` (centres undefined) the “Percent Effect” value was -14.1%.
With `COc1cccc(N2CCN(Cc3cc(C)cc(F)c3)CC2=O)c1` the “Percent Effect” value was 130.9%.
For `O=C(O)C(F)(F)F.O=C(O)C(F)(F)F.O=C1CC[C@H]2[C@H](CCN2c2ncc(F)cn2)N1c1cccnc1`, the “Percent Effect” value was -9.717%.
With `COC(=O)Nc1cccc(C(=O)N(C)Cc2cccc(O)c2)c1` the “Percent Effect” value was 89.16%.
In the case of `Cc1cc(CCC2CN(CC3(O)CCCCC3)CCO2)ncn1` (centres undefined), the “Percent Effect” value is reported as 116.4%.
In the case of `CC(O)(CCc1ccccc1)CNC(=O)c1ccc(F)cc1` (centres undefined), the “Percent Effect” value is reported as -3.449%.
For `CC(C)C(N)C1=N/C(=C2\N=CN=N2)NO1` (centres undefined), the “Percent Effect” value was -4.222%.
In the case of `CC(C)S(=O)(=O)N1CCCC(c2nnc(Cn3ccnc3)n2C)C1` (centres undefined), the “Percent Effect” value is reported as -6.159%.
`Cc1cccc(C2(CNC(=O)C(C)S(C)(=O)=O)CCCC2)c1` (centres undefined) was tested, and the “Percent Effect” value was 0.1525%.
For `O=C(CCc1ccccn1)NC1CCCN(C2Cc3ccccc3C2)C1` (centres undefined), the “Percent Effect” value was 4.048%.
`Cc1cccnc1C(Cc1ccsc1)NC(=O)Cn1cccnc1=O` (centres undefined) was tested, and the “Percent Effect” value was 151.6%.
In the case of `CN(Cc1nc2ccccc2[nH]1)C(=O)C(C)(C)n1cc(Cl)cn1`, the “Percent Effect” value is reported as 2.79%.
For `Cc1nc(C2CCCN(C(=O)c3sccc3C3CC3)C2)no1` (centres undefined), the “Percent Effect” value was -10.65%.
For `Cc1ccc2nc(-c3cnc(N)nc3)c(C)c(C(=O)N(C)C)c2c1`, the “Percent Effect” value was 2.177%.
With `c1cnc(N2CCCC(c3csc(Nc4cnccn4)n3)C2)nc1` (centres undefined) the “Percent Effect” value was 106%.
In the case of `COc1cc(NCCNC(=O)c2ccc3[nH]ccc3c2)cc(OC)c1`, the “Percent Effect” value is reported as -37.35%.
With `COCC(=O)N(C)Cc1ccc(F)c(F)c1` the “Percent Effect” value was 111.3%.
With `CCCn1nnnc1CN(c1ccc(N2CCOCC2)cc1)C(C)C` the “Percent Effect” value was -9.048%.
With `CN(CCn1cccn1)C1CCCN(Cc2noc(C3CC3)n2)C1` (centres undefined) the “Percent Effect” value was 100.3%.
`O=C(Nc1ncn(CC(=O)N2CCCCCC2)n1)C1CCCO1` (centres undefined) was tested, and the “Percent Effect” value was -2.557%.
In the case of `O=C(NCCc1ccncc1)[C@@H]1CC[C@@H]2[C@@H](CCN2Cc2ccco2)O1.O=C(O)C(F)(F)F.O=C(O)C(F)(F)F`, the “Percent Effect” value is reported as -6.425%.
For `COc1ccc(Cl)cc1CNCCCn1ccnc1`, the “Percent Effect” value was 10.95%.
For `O=S(=O)(Cc1c(F)cccc1Cl)Cc1nnnn1C1CC1`, the “Percent Effect” value was 95.69%.
`COc1cc(C(=O)NCC2CC2)nc2c(C)cc(F)cc12` was tested, and the “Percent Effect” value was 82.93%.
For `O=C(Nc1cccc(N2CCN(CC3CC3)CC2)c1)C1CCCO1` (centres undefined), the “Percent Effect” value was -16.14%.
With `CCn1ccnc1CN1CCN(CCC(=O)NC(C)(C)C)CC1C` (centres undefined) the “Percent Effect” value was -7.568%.
For `CC(=O)N1N=C(c2ccccc2)OC1C(=O)NCC(=O)OC(C)(C)C` (centres undefined), the “Percent Effect” value was 126.7%.
With `CC1CCN(S(=O)(=O)c2cccn(CC(=O)N3CCOCC3)c2=O)CC1` the “Percent Effect” value was 5.887%.
For `Cn1cc(S(=O)(=O)N2CCC(OCCCc3ccccc3)C2)cn1` (centres undefined), the “Percent Effect” value was -5.129%.
`CC(=O)N1N=C(c2ccccc2)OC1C(=O)N(C)Cc1ccccc1` (centres undefined) was tested, and the “Percent Effect” value was 105.2%.
For `Cc1ccccc1C(CC(=O)NCc1nnc(N)s1)c1ccccc1` (centres undefined), the “Percent Effect” value was 1.078%.
For `NC(=O)C1CN(C(=O)Nc2cc(Cl)cc(Cl)c2)CCO1` (centres undefined), the “Percent Effect” value was -5.843%.
In the case of `CC1CNC(=O)CCN1Cc1cc(O)c2cccc(F)c2n1` (centres undefined), the “Percent Effect” value is reported as -25.66%.
For `COCCNC(=O)N1CCC(NC(C)C)CC1`, the “Percent Effect” value was 8.533%.
For `O=C(NCCNc1cnccn1)N1CCN(c2nccs2)CC1`, the “Percent Effect” value was 115.8%.
`Cc1cccc(C)c1OC1CN(Cc2cnc(N3CCCC3)nc2)C1` was tested, and the “Percent Effect” value was 1.788%.
For `Cc1c(C)n(Cc2ccncc2)c2nc3c(c(N)c12)CCCCC3`, the “Percent Effect” value was 23.97%.
For `CCc1nc(CC(=O)N2CCCC2Cn2cccn2)cs1` (centres undefined), the “Percent Effect” value was -8.177%.
